Experimental data published in PubChem BioAssay (NCATS).
Inconclusive results are not listed. Active and inactive are the calls of the source. Unless noted, the call rests on the fitted dose curve.

System: not listed separately
Test: Confirmatory qHTS for VERO E6 Cytotoxicity Assay: Counterscreen for SARS-CoV-2 CPE Assay (AID 1508605); further: nearly all actives have a fitted effect of over 60% in size; further: potency means the concentration at half of the fitted maximal effect; on activity change, negative = cytotoxic: on the % scale 0 is the no-effect control and ±100 the full control effect
Conditions: cell viability luminescence; series mostly up to 20 µM; activity change, negative = cytotoxic: at the top concentration

| SMILES | Potency | activity change, negative = cytotoxic |
| --- | --- | --- |
| COC(=O)[C@]1(C)CC[C@]2(C)CC[C@]3(C)C4=CC=C5C(=CC(=O)C(O)=C5C)[C@]4(C)CC[C@@]3(C)[C@@H]2C1 | 1.01 µM (active) |  |
| COCCNCc1ccc(-c2cc3nccc(Oc4ccc(NC(=O)C5(C(=O)Nc6ccc(F)cc6)CC5)cc4F)c3s2)nc1 | 5.01 µM (active) |  |
| Nc1nc(OC(c2ccc(-c3cccc(F)c3)cc2)C(F)(F)F)cc(-c2ccc(C[C@H](N)C(=O)O)cc2)n1 (stereo not given in full) |  | -8.41% (inactive) |
| O=C1NC(=O)/C(=C\c2ccc(-c3ccc(F)cc3)o2)S1 |  | -9.25% (inactive) |
| Nc1nc(Nc2ccc3c(c2)CC[C@@H](N2CCCC2)CC3)nn1-c1cc2c(nn1)-c1ccccc1CCC2 | 10 µM (active) |  |
| c1ccc(-c2ccc(CNc3nc(-c4ccccn4)nnc3-c3ccccc3)cc2)cc1 | 0.501 µM (active) |  |

System: not listed separately
Test: Confirmatory qHTS for activators (rescue) of SARS-CoV-2 Cytopathic Effect (CPE) (AID 1508606); further: nearly all actives have a fitted effect of over 70% in size; further: potency means the concentration at half of the fitted maximal effect; on CPE rescue (activation): 0% is about no effect
Conditions: Vero E6 SARS-CoV-2 CPE rescue, viability luminescence; series mostly up to 20 µM; CPE rescue (activation): at the top concentration

| SMILES | Potency | CPE rescue (activation) |
| --- | --- | --- |
| O=S(=O)(NCC1CC1)c1ccc(Nc2nccc(N3CCCc4cc(O)ccc43)n2)cc1 | 0.794 µM (active) |  |
| C[C@@H]1C[C@H](N)C[C@H](c2ccncc2NC(=O)c2ccc(F)c(-c3c(F)cccc3F)n2)C1 | 8.91 µM (active) |  |
| Cc1nc(Nc2cnn(C3CCNCC3)c2)nc2c1N(C)C(=O)c1cc3ccccc3cc1N2C | 10 µM (active) |  |
| COc1cc2ncnc(Sc3nnc(C)s3)c2cc1OC | 3.98 µM (active) |  |
| O=S(=O)(c1cccc2ccccc12)n1ccc2ccc(N3CCN4CCCC4C3)cc21 (stereo not given) | 11.2 µM (active) |  |
| CN(C)C(=O)NC1(c2ccccc2)CCN(CCC[C@]2(c3ccc(Cl)c(Cl)c3)CCCN(C(=O)c3ccccc3)C2)CC1 |  | -11.4% (inactive) |
| CC(=O)O/N=C1\C(=O)N(Cc2cc(Cl)ccc2Cl)c2ccc(Cl)cc21 | 7.94 µM (active) |  |
| CC(C)C[C@H](NC(=O)[C@H](Cc1ccccc1)NC(=O)OCc1ccccc1)C(=O)C=O | 8.91 µM (active) |  |
| Cc1cc(CN)cc(C)c1NC(=O)c1ccc(-c2cc(Cl)ccc2Cl)o1 | 7.94 µM (active) |  |
| OC1CCC(Oc2cccc3cnc(Nc4ccc5nc[nH]c5c4)nc23)CC1 (stereo not given) | 4.47 µM (active) |  |
| COc1ccc(S(=O)(=O)N(CCO)c2ccccc2CN(C)C/C=C/c2ccc(Cl)cc2)cc1 | 10 µM (active) |  |
| Nc1nc2c(c(N3CC[C@@H](N)C3)n1)CCCc1ccccc1-2 | 10 µM (active) |  |
| C(=N\Nc1nc(Nc2ccccc2)nc(N2CCOCC2)n1)/c1c[nH]c2ccccc12 | 0.0898 µM (active) |  |
| c1ccc(-c2cc(CCC3CCNCC3)c3ccccc3n2)cc1 |  | -9.44% (inactive) |
| Cn1c(NC[C@@H](N)Cc2ccccc2)nc(-c2ccncc2)c(-c2ccc3ccccc3c2)c1=O | 6.31 µM (active) |  |
| COc1cc(N2CCN(C)CC2)ccc1Nc1nccc(-c2cn(C)c3cnccc23)n1 | 8.91 µM (active) |  |
| C[C@H]1CC[C@@]2(OC1)O[C@H]1CC3[C@@H]4CC[C@@H]5C[C@@H](O[C@@H]6O[C@H](CO)[C@@H](O[C@@H]7O[C@@H](C)[C@H](O)[C@@H](O)[C@H]7O)[C@H](O)[C@H]6O[C@@H]6O[C@H](CO)[C@@H](O)[C@H](O)[C@H]6O)CC[C@]5(C)C4CC[C@]3(C)[C@H]1[C@@H]2C (stereo not given in full) |  | -13.7% [at 6.64 µM] (inactive) |
| Cc1nc2ccc(-n3ncc(C(=O)c4cc5ccccc5[nH]4)c3N)cc2[nH]1 |  | 19.3% (inactive) |
| C/C=C(\C)C(=O)O[C@H]1C=C(CO)C(=O)[C@H](OC(C)=O)[C@H]1C(C)C |  | 24.3% [at 13.4 µM] (inactive) |
| COc1ccc2cc(-c3cc(-c4cc(Cl)cc(Cl)c4)nn3C(C)c3ccc(C(=O)NCCC(=O)O)cc3)ccc2c1 (stereo not given) |  | 3.92% (inactive) |
| CN(CCCNC(=O)c1ccc2nc3c(c(Cl)c2c1)CCCC3)Cc1ccccc1 | 7.08 µM (active) |  |
| CC(C)(O)CNc1ncc(-c2ccnc(Nc3ccncc3)n2)c(CC2CC2)n1 | 1.12 µM (active) |  |
| COCCN1CCN(Cc2ccc(-c3n[nH]c4c3C(=O)c3c(NC(=O)NN5CCOCC5)cccc3-4)cc2)CC1 | 2.82 µM (active) |  |
| CC(C)c1ccc(NC(=O)C(c2ccccc2)N(C)C(=O)Cc2c[nH]c3ccccc23)cc1 (stereo not given) | 3.55 µM (active) |  |
| CC1(C)CCC(C)(C)c2cc(C#Cc3ccc(C(=O)O)cc3)ccc21 |  | 13.3% (inactive) |
| O=C(O)c1ccc(CCCc2ccc(OCCc3ccc(F)cc3)cc2)o1 |  | 38% (inactive) |
| O=C(O)/C=C/c1ccc(-c2ccc(O)c(C34CC5CC(CC(C5)C3)C4)c2)cc1 |  | -8.95% (inactive) |
| COc1ccc(CNC(=O)Nc2ncc([N+](=O)[O-])s2)cc1 | 7.94 µM (active) |  |
| Cc1cc(C)cc(-c2cnc3cc(Cl)c(-c4cccc(O)c4)cc3c2OCCCN)c1 |  | -12.7% (inactive) |
| CC(=O)O[C@@H]1C[C@H](O)[C@@]23CO[C@H](O)[C@]1(C)C2C[C@@H](O)[C@]1(C)C3C(=O)[C@H](OC(C)=O)[C@@]2(C)[C@H](c3ccoc3)C[C@H]3O[C@]321 (stereo not given in full) | 1.06 µM (active) |  |

Molecular target: Calcium and integrin-binding protein 1 (Homo sapiens) (UniProt Q99828)
Test: Primary qHTS for Identification of Calcium Integrin Binding Protein 1 (CIB1) Competitor (AID 1508620; active means well fitted inhibition curve with a large enough effect;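 further: GST tagged CIB1 binding a fluorescein labelled alphaIIb integrin peptide tracer; top concentration of the series differs between compounds; on the % scale 0 is the no-effect control and ±100 the full control effect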)
Conditions: CIB1-GST / FITC-alphaIIb peptide fluorescence polarization; series mostly up to 114 µM; activity change, negative = inhibition: at the top concentration
In short: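 Fluorescence polarization competition: GST-tagged CIB1 (1 uM final) preincubated with compound 15 min at room temperature, then FITC-labelled alphaIIb peptide (100 nM final) added. After 15 min at room temperature, polarization read at Ex 480/Em 540.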

Chain of Calcium and integrin-binding protein 1 (Homo sapiens) (Q99828 whole entry, looked up): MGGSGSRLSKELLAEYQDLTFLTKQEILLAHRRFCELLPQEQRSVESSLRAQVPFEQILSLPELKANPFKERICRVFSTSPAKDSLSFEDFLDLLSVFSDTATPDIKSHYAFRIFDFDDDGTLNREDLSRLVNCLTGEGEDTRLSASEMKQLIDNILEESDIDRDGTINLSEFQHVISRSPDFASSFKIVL

| SMILES | activity change, negative = inhibition |
| --- | --- |
| COc1cccc(CNc2ccc(S(=O)(=O)Nc3ccc4ccccc4c3)cc2)c1O | -1.53% (inactive) |
| O=C1CCCC2=C1C(c1[nH]ncc1Cl)N=C(Nc1nc3ccc(F)cc3o1)N2 (stereo not given) | -6.52% (inactive) |
| CCOc1ccc(CCNC(=O)c2cc3cccnc3n2Cc2cccc(C)n2)cc1OCC | 3.07% (inactive) |
| Cc1[nH]c2ccccc2c1P(=S)(c1ccccc1)c1ccccc1 | -3.73% (inactive) |
